# Measurements: PubChem BioAssay AID1259418 (Broad Institute, 2018)
# Hit rate of the full screen: of about 3,400 compounds, about 840 (25%) were called active. Another 11% or so got no clear call; they are omitted.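 Rule for the calls: active = fitted half-maximal concentration of signal decrease at or below twice the sample's top tested concentration; inconclusive = flat curve between -70 and -30 percent, or poor fit; inactive = flat within 30 percent, signal rise, or potency above limit.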 These entries were drawn from the full list. Entries with a potency or affinity are not part of this list.
# Assay: T. gondii growth inhibition with IFN-gamma, dose response, cell-based, ME49Luc, HeLa, luciferase, 72 h (AID 1259418)
# Conditions: T. gondii ME49Luc in IFN-y HeLa, stronger effect = lower value, -100% = high-dose IFN-γ control wells; at 19.5 µM unless noted
row,SMILES,max activity
1,COc1ccc(CC(=O)N2CCC3(CC2)Nc2ccc(C)c(C)c2-n2cccc23)cc1OC,11.1% [at 0.68 µM] (inactive)
2,Cc1ccc(C)c(-c2coc(-c3ccc(NC(=O)Nc4ccccc4)cc3)n2)c1,17.8% [at 0.16 µM] (inactive)
3,CCOCC1CC2(CCN(C(=O)COc3ccc(C)cc3)CC2)CO1 (stereo not drawn),14.2% (inactive)
4,O=C(CC1N=C2c3ccccc3N=C(SCc3cc(=O)n4cc(Cl)ccc4n3)N2C1=O)NC1CCCCC1 (stereo not drawn),36.6% [at 10 µM] (inactive)
5,FC(F)(F)c1cccc(N2CCN(c3nc(-c4ccc(Cl)cc4)nc4ccccc34)CC2)c1,-11.2% [at 0.16 µM] (inactive)
6,CCc1ccccc1NC(=O)N1CCN(Cc2nc(-c3cccc(Cl)c3)oc2C)CC1,17.6% [at 10 µM] (inactive)
7,Cc1cccc(NC(=O)N2CCN(Cc3nc(-c4cccc(Cl)c4)oc3C)CC2)c1,12.6% (inactive)
8,Cc1oc(-c2cccc(Cl)c2)nc1CN1CCN(C(=O)Nc2cccc(Cl)c2)CC1,10.8% [at 0.35 µM] (inactive)
9,Cc1ccc(Cl)cc1NC(=O)N1CCN(Cc2nc(-c3cccc(Cl)c3)oc2C)CC1,11.1% [at 10 µM] (inactive)
10,CCc1nc(OCC(=O)Nc2cc(C)ccc2C)c2ccccc2n1,10.4% [at 2.6 µM] (inactive)
11,Cc1ccc(CC(=O)N2CCC3(CC2)Nc2cc(F)ccc2-n2cccc23)cc1,-4.79% [at 0.35 µM] (inactive)
12,CC(C)NC(=O)N1CC[C@@H]2[C@@H](CO)N(C)c3ccc(-c4ccc(F)cc4)cc3[C@@H]21,26.2% [at 5 µM] (inactive)
13,CC(C)NC(=O)N1CC[C@@H]2[C@H]1c1cc(-c3ccc(F)cc3)ccc1N(C)[C@H]2CO,-31.5% (inactive)
14,COc1ccc2c(c1)NC1(CCN(C(=O)c3ccccc3F)CC1)c1cccn1-2,8.8% [at 5 µM] (inactive)
15,CN1c2ccc(C#Cc3cccnc3)cc2[C@@H]2[C@@H](CCN2C(=O)c2cccc(F)c2)[C@H]1CO,11.4% (inactive)
16,Fc1ccc(N2CCN(c3nc(-c4ccc(Cl)cc4)nc4ccccc34)CC2)cc1,8.24% (inactive)
17,CCCCC(=O)Nc1ccc(-c2nc(-c3ccc(C)cc3C)co2)cc1,37.3% [at 10 µM] (inactive)
18,O=S(=O)(c1cccs1)N1CCC2(CC1)NCCN=C2NCc1ccccc1Cl,-8.05% [at 1.35 µM] (inactive)
19,Cc1ccc(S(=O)(=O)N2CCC3(CC2)NCCN=C3NCc2ccccc2F)c(C)c1,-12.4% (inactive)
20,O=C(NCCc1csc(-c2ccccc2)n1)[C@H]1CCCN1C(=O)Cc1ccc(F)cc1,-17.3% [at 0.16 µM] (inactive)
21,CCc1nc(OCC(=O)Nc2ccc(C)cc2C)c2ccccc2n1,12.9% [at 10 µM] (inactive)
22,Cc1cc(C)cc(NC(=O)Nc2ccc(-c3nc(-c4ccccc4)co3)cc2)c1,19.9% [at 1.35 µM] (inactive)
23,Cc1ccc(-c2nc(Cn3nnc(-c4nc(-c5ccc(OC(C)C)cc5)no4)c3C)c(C)o2)cc1,12.6% [at 0.16 µM] (inactive)
24,Cc1cc(C)cc(NC(=O)N2CCN(Cc3nc(-c4ccccc4C)oc3C)CC2)c1,8.24% [at 1.35 µM] (inactive)

row,SMILES,max activity
1,Cc1ccc(Cl)cc1NC(=O)Nc1ccc(-c2nc(-c3ccccc3)co2)cc1,-20.1% [at 0.16 µM] (inactive)
2,Cc1ccc(-c2nc(Cn3nnc(-c4nc(-c5cccc(F)c5)no4)c3C)c(C)o2)cc1,3.99% (inactive)
3,Cc1ccc(C)c(-c2coc(-c3ccc(NC(=O)NCCc4ccccc4)cc3)n2)c1,29.4% (inactive)
4,OC[C@H]1[C@@H](c2ccc(C#Cc3ccccc3F)cc2)[C@@H]2CN(CC3CCOCC3)CCCCN12,9.11% [at 1.2 µM] (inactive)
5,C[C@H]1[C@H](NC(=O)/C(=N\OC(C)(C)C(=O)O)c2csc(N)n2)C(=O)N1S(=O)(=O)O,14% [at 21 µM] (inactive)
6,COc1ccc2c(c1)NC1(CCN(C(=O)Cc3ccccc3C)CC1)c1cccn1-2,-9.29% [at 0.16 µM] (inactive)
7,CCc1nc(OCC(=O)Nc2ccc(C)cc2Br)c2ccccc2n1,-11.9% [at 2.6 µM] (inactive)
8,COc1ccc(CCNc2nc(SCc3ccc(F)cc3)nc3ccccc23)cc1OC,-14.5% [at 5 µM] (inactive)
9,CCOC(=O)C(=O)Nc1ccc(-c2nc(-c3ccccc3)co2)cc1,10.7% [at 5 µM] (inactive)
10,Cc1ccc(-c2nc(Cn3nnc(-c4nc(-c5cccc(Br)c5)no4)c3C)c(C)o2)cc1,7.23% [at 0.16 µM] (inactive)
11,CCOc1ccc(C(=O)N2CCC(C(=O)NCCc3csc(C)n3)CC2)cc1,13.7% (inactive)
12,Cc1ccc(C)c(-c2coc(-c3ccc(NC(=O)Cc4cccs4)cc3)n2)c1,19.4% (inactive)
13,O=C(CC1N=C2c3ccccc3N=C(SCc3cc(=O)n4ccccc4n3)N2C1=O)NCc1ccc(F)cc1 (stereo not drawn),17.7% [at 2.6 µM] (inactive)
14,COc1ccc(CCC(=O)N2CCC3(CC2)Nc2cc(F)ccc2-n2cccc23)cc1,14.7% [at 0.68 µM] (inactive)
15,O=C(Nc1ccc(-c2nc(-c3cccc(Br)c3)co2)cc1)Nc1ccc2c(c1)OCCO2,9.52% [at 0.16 µM] (inactive)
16,Cc1ccc(-c2nc(CN3CCN(C(=O)Nc4cccc(C)c4C)CC3)c(C)o2)cc1,12.5% [at 10 µM] (inactive)
17,COc1ccc(CNc2nc(-c3ccc(OC)cc3)nc3ccccc23)cc1,-17.8% [at 10 µM] (inactive)
18,CCCNc1nc(-c2ccc(OC)cc2)nc2ccccc12,-34.8% [at 0.35 µM] (inactive)
19,COc1ccc(-c2nc(NCCCc3ccccc3)c3ccccc3n2)cc1,-17% [at 1.35 µM] (inactive)
20,COc1ccc(-c2nc(NCCC(C)C)c3ccccc3n2)cc1,-29.2% [at 0.68 µM] (inactive)
21,COc1ccc(-c2nc(NCc3ccccc3)c3ccccc3n2)cc1,16.2% (inactive)
22,CN(CCNc1nc(-c2ccc(Cl)cc2)nc2ccccc12)C1CCCCC1,-24.3% [at 2.6 µM] (inactive)
23,COc1ccc(-c2nc(NCCN(Cc3ccco3)C3CCCC3)c3ccccc3n2)cc1,-27.6% [at 2.6 µM] (inactive)
24,CCCCNc1nc(-c2ccc(OC)cc2)nc2ccccc12,22.7% (inactive)
